High-throughput results as filed in PubChem.
Pf growth 96h = P. falciparum growth inhibition at 96 hours; AID 504834; Potency, µM (highest dose often 28.7 µM), without a hit: at the highest dose activity change, negative = inhibition, actives largely listed as inhibitors; P. falciparum luciferase reporter growth, 96 h; hit rate 6.9% among 320,000; note: potency is the fitted concentration of half-maximal effect
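Delayed-death screen, second-generation endpoint: infected erythrocytes, 2% hematocrit, 0.05% parasitemia final; 96 hours at 37 C, 5% CO2; luciferase detection reagent; luminescence decrease equals reduced growth.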
Pf growth 48h = inhibits P. falciparum growth in the first generation, 48 h | P. falciparum luciferase growth in erythrocytes, 48 h | Potency, µM (series often up to 28.7 µM), without a hit: top-dose activity change, negative = inhibition, usual class: inhibitors | hit rate 5.9% among 310,000; note: potency is the fitted concentration of half-maximal effect
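Luciferase-expressing parasites in RBCs, 2% Hct / 0.1% parasitemia final; RPMI 1640 + 0.5% Albumax; 37 C, 5% CO2, one generation; luminescence read-out, lower signal = inhibition.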
Sm TGR inh = S. mansoni TGR enzyme inhibition | purified TGR, DTNB reduction, TNB absorbance 405 nm | Potency, µM (series often up to 114 µM), for inactives: top-dose activity change, negative = inhibition, usual class: inhibitors | hit rate 3% among 360,000; note: potency is the fitted concentration of half-maximal effect; nearly all actives have a fitted effect of over 60% in size
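First, TGR (20 nM dispensed) and NADPH were mixed with compound. Second, a 15 min room-temperature incubation followed. Third, further NADPH and then DTNB were added to start the reaction. Finally, TNB absorbance was monitored kinetically.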
HCMV antiviral = human cytomegalovirus inhibition; hit rate 4.5% among 410,000; AID 1259415; activity change, negative = inhibition, % at 57.5 µM; HFF cells, HCMV-luciferase reporter, 72 h; active compounds read low; in the data active = activity change below about -60%; inconclusive = no clear call, values can overlap the other calls; inactive = above about -39%
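Luciferase read-out from HCMV-luciferase-infected HFFs (MOI 1 PFU/cell) 72 h post infection at 37C; compounds added after 16 h cell attachment; activity normalized between buffer-only basal and Salinomycin (10uM) inhibitor controls.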
Giardia FBPA inh = blocks Giardia fructose-bisphosphate aldolase activity. A8B2U2. purified Giardia FBPA. Potency, µM (titrated, usually from 59.6 µM), without a hit: at the top dose activity, negative = inhibition, usual class: inhibitors. hit rate 0.71% among 290,000. AID 2451; note: potency is the fitted concentration of half-maximal effect; nearly all actives have a fitted effect of over 55% in size
Target sequence (A8B2U2 whole entry, looked up): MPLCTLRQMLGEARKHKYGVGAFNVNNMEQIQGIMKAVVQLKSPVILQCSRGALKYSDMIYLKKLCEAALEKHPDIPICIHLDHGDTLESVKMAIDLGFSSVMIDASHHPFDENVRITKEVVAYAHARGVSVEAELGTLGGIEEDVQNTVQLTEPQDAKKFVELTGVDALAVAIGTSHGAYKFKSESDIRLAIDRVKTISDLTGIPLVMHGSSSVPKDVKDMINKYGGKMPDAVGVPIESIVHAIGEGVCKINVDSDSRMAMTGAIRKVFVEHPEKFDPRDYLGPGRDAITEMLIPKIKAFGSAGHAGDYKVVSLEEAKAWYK
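40 nM FBPA preincubated 10 min at RT with compound (up to 57.5 uM final), then substrate plus GAPDH/TPI/NAD/arsenate coupling and diaphorase/resazurin added. Fluorescence read after 20 min at RT, 525/598 nm.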
Active calls of the source: *; ? = inconclusive; / = not tested or not shown; [ ] = dose if it differs, or a comment. Compounds with a hit are over-represented: about 14% of the library has one in this group of screens. Unless noted, calls come from the whole dose curve; as a rule, active = well fitted curve in the direction sought with a large enough effect; inconclusive = small, poorly fitted or top-dose-only effect, or another doubt; inactive = no such curve, though single readings can be large; an effect the other way counts as inactive or inconclusive. % is set by controls: 0 for no effect and ±100 for the full control effect.

SMILES | Pf growth 96h | Pf growth 48h | Sm TGR inh | HCMV antiviral | Giardia FBPA inh
O=C(Nc1ccccc1)C1=C[C@@H](c2csc3ccccc23)C[C@@H](OCc2ccc(CO)cc2)O1 | 9.28µM* | ? | 6.6% | 13.4 | -4.2%
COc1ccc(CCNS(=O)(=O)c2ccc3c(c2)CCCC3)cc1OC | / | / | / | -5.1 | /
NC(c1csc(Nc2ccc(C(F)(F)F)cn2)n1)C1CCCCC1 (centres undefined) | / | / | / | -102.0* | /
CC1CCN(S(=O)(=O)c2ccc(NC(=O)c3ccccc3F)cc2)CC1 | 12.7% | ? | 4.6% | -61.9* | -2.8%
COc1cc2c(cc1NC(=O)Nc1ccc(F)cc1)oc1ccccc12 | ? | -56.1% | -8.2% | -65.6* | 0.4%
CN(C(=O)c1cccc(NC(=O)Cc2ccc(NC(=O)C3CCCN(C(=O)C4CC4)C3)cc2)c1)C1CCCCC1 (centres undefined) | / | / | / | 25.1 | /
CC1=NN(C(=O)c2ccccc2F)C(O)(c2ccc(Cl)cc2)C1 (centres undefined) | 13.1µM* | -0.1% | 3.6% | 4.0 | -13.8%
CCSc1nc2ccccc2n1CC(N)=O | / | -20.6% | -0.5% | -23.9 | 0.4%
CN(CC(=O)Nc1ccccc1C(F)(F)F)C(=O)CN1C(=O)C2CCCCC2C1=O (centres undefined) | 34.5% | 0.0% | -0.9% | 19.3 | /
CC(=O)Nc1sc2c(c1C(c1cccs1)N1CCOCC1)CCCC2 (centres undefined) | ? | ? | 22.4µM* | -16.0 | -11.3%
Cc1cc(C)n(/N=C/c2c[nH]c3ccccc23)c(=O)c1C#N | 24.3% | / | 3.3% | -25.9 | 0.1%
COc1cccc(C(=O)NCc2ccco2)c1 | 10.4µM* | -0.4% | -33.6% | 14.3 | -9.5%
O=C(CCN1C(=O)S/C(=C\c2ccccc2)C1=O)NC1CCS(=O)(=O)C1 (centres undefined) | 11.7µM* | -6.8% | -3.7% | 10.8 | /
CN(C)C(CNC(=O)CSc1nc2ccccc2c(=O)n1Cc1ccco1)c1ccccc1 (centres undefined) | ? | ? | -27.1% | -37.8 | /
O=C(CN(C1CCCCC1)C1CCCCC1)N1CCc2ccccc2C1 | 13.1µM* | / | -5.4% | -27.3 | -22.2%
Cc1ccc(C(=O)N(CC(=O)NC2CCCC2)c2ccccc2F)s1 | / | / | / | -22.6 | /
Cc1cc(C)n(/N=C/c2ccccc2)c(=O)c1C#N | -16.4% | ? | 0.0% | 3.1 | -0.1%
Cc1cccc(C(=O)NC(Oc2ccccc2)C(Cl)(Cl)Cl)c1 (centres undefined) | 7.38µM* | ? | 5.1% | -8.8 | 2.3%
CCOC(=O)C1CCCN(C2=C(NS(=O)(=O)c3ccc(Br)cc3)C(=O)c3ccccc3C2=O)C1 (centres undefined) | 2.94µM* | 5.22µM* | ? | 19.7 | ?
COc1ccc(N2C[C@H](CSC)[C@@H](CC(=O)Nc3ccc(Br)cc3)C2=O)cc1 | / | / | / | -9.6 | /
CC(OC(=O)CNC(=O)c1ccccc1F)C(=O)Nc1nc(-c2ccccc2)cs1 (centres undefined) | 128.8% | 137.7% | 0.1% | 115.3 | -4.4%
O=C(NNCS(=O)(=O)O)c1ccncc1 | -9.5% | 12.2% | / | / | /
CC1CCN(C2=C(NS(=O)(=O)c3ccccc3)C(=O)c3ccccc3C2=O)CC1 | ? | ? | 0.9% | -24.4 | ?
O=c1c(CCc2ccccc2)nc2cnc(N3CCOCC3)nc2n1C1CC1 | / | / | / | / | -19.8%
Cc1ccc(S(=O)(=O)NCc2ccc(C(=O)N3CCN(c4ccc([N+](=O)[O-])cc4)CC3)cc2)cc1 | -6.0% | ? | 2.3% | -98.3* | /
SMILES | Pf growth 96h | Pf growth 48h | Sm TGR inh | HCMV antiviral | Giardia FBPA inh
CCc1ccc(OCc2ccccc2C(=O)Nc2ccc3nc(C)cc(N)c3c2)cc1 | / | / | / | / | 0.9%
COc1ccc(/C=N/NC(=O)c2cccc([N+](=O)[O-])c2)cc1O | 4.1% | -13.9% | / | -28.1 | -2.8%
CCOC(=O)C1(Cc2cccc(Cl)c2)CCCN(C(=O)c2cnn(CC)c2)C1 (centres undefined) | 15.4% | -4.3% | 1.7% | 29.4 | 5.4%
CSc1ccc(CN(C)C(=O)CCNS(=O)(=O)c2ccc(C)c(C)c2)cc1 | ? | 3.7µM* | 1.4% | -26.4 | /
Cc1cc(C)c2c(n1)nn1c(C)c(CCC(=O)Nc3cccc(C)c3C)c(C)nc21 | / | / | 1.7% | 5.3 | /
O=C(NCC(c1ccco1)N1CCN(c2ccccc2F)CC1)C1CCCCC1 (centres undefined) | -23.0% | 11.7µM* | -10.7% | -30.4 | /
CC(C)(C)c1ccc(C(=O)NCCOc2ccccc2)cc1 | 9.28µM* | 130.9% | 1.8% | ? | -8.8%
Cc1ccc(C(=O)Nc2ccc3ccccc3n2)cc1 | 410.9% | 175.8% | 0.0% | -102.2* | -1.8%
CN1CCN(C(=O)CCc2nc3ccccc3n2-c2ccccc2)CC1 | 33.8% | 17.0% | -7.6% | -22.4 | 8.3%
O=C1N(Cc2ccccc2)CC2(Br)COCOC12O (centres undefined) | / | / | / | -37.4 | /
O=C(OCC(=O)N1CCc2ccccc21)C1=COCCO1 | ? | 65.2% | 22.4µM* | -32.5 | -8.5%
CN(C)/C=C(/C(=O)c1ccc(Cl)cc1)S(C)(=O)=O | 19.0% | -3.2% | 4.9% | -103.1* | 2.2%
Cn1c(=O)c2c(nc(NCc3ccc4c(c3)OCO4)n2Cc2ccc(F)cc2)n(C)c1=O | 13.1µM* | 11.7µM* | 5.9% | -33.7 | -15.0%
COc1ccc([C@H]2N[C@]3(CCCN(Cc4ccc(C)cc4)C3=O)[C@H]3C(=O)N(Cc4ccccc4)C(=O)[C@@H]23)cc1 | / | / | / | 15.1 | /
Cc1ccccc1-c1nnc(SCC(=O)Nc2cccnc2Cl)o1 | / | / | / | 47.7 | /
CCN1CCN(c2ccc(S(=O)(=O)N3CCCCC3)cc2NC(=O)/C=C/c2ccc(OC(F)F)cc2)CC1 | 4.15µM* | 9.28µM* | -6.8% | -28.8 | /
Cn1nc(-c2ccc(C(=O)Nc3ccc(F)cc3)cc2)c2ccccc2c1=O | 8.0% | ? | 3.5% | -29.8 | -6.4%
COc1ccc(NC(=O)c2ccc(NC(=O)C3CC3)cc2)cc1 | -2.1% | -14.9% | -9.7% | ? | 1.6%
CN(C)c1ncc(/C=C2/C(=O)NC(=S)N(C3CCCCC3)C2=O)cn1 | 12.1% | 8.6% | / | / | -7.7%
Cc1ccc2c(c1)c1c(n2CC(O)CNC2CCCCC2)CCCC1 (centres undefined) | 26.0% | 2.94µM* | 2.8% | -104.5* | -14.3%
Cc1ccccc1N1CC(O)(c2cccs2)[N+]2=C1CCCC2 (centres undefined) | -13.6% | ? | 1.2% | -60.2* | 2.9%
Cc1[nH][nH]c(=O)c1C(c1ccc(-c2ccc(Cl)c(C(=O)O)c2)o1)c1c(C)[nH][nH]c1=O | -22.3% | 37.6% | 15.8µM* | -7.0 | 7.06µM*
C/C1=C2/[N-]C(C(CC(N)=O)[C@@]2(C)CCC(=O)NCC(C)OP(=O)([O-])O[C@H]2[C@@H](O)[C@@H](n3cnc4cc(C)c(C)cc43)O[C@@H]2CO)[C@]2(C)N=C(/C(C)=C3N=C(/C=C4N=C1C(CCC(N)=O)C\4(C)C)[C@@H](CCC(N)=O)[C@]\3(C)CC(N)=O)[C@@H](CCC(N)=O)[C@]2(C)CC(N)=O.CC(=O)O.[Co] (some centres undefined) | 0.675µM* | 0.849µM* | / | / | /
CCn1cc(C(=O)NC(C)C23CC4CC(CC(C4)C2)C3)cn1 (centres undefined) | 5.22µM* | ? | -6.2% | -0.3 | -2.1%
CCOC(=O)C(C)N1C(=O)S/C(=C\c2ccc(-c3ccccc3C(=O)O)o2)C1=O (centres undefined) | 35.1% | 0.0% | ? | 18.4 | -8.1%
